In assay [1] the target is Metallo-beta-lactamase type 2 (Klebsiella pneumoniae) (UniProt C7C422). In words: qHTS to identify inhibitors of the New Delhi Metallo-beta-lactamase (NDM): assay validation screen against the NCATS LOPAC Collection (AID 1794843). Note: % is set by controls: 0 for no effect and ±100 for the full control effect. A digest of the protocol:
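Absorbance at 485 nm from nitrocefin turnover (50 uM solution added), read at plateau, gives the read-out. Compounds in DMSO were incubated first with 2 nM final NDM-1 in pH 7.0 HEPES buffer containing 1 uM ZnSO4 and 0.01% Tween20.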
For orientation: Quantitative high-throughput screening tests each substance at several concentrations.

Assay [2] addresses Glutathione peroxidase 1 (Homo sapiens) (UniProt P07203). The assay can be described thus: Primary qHTS Assay for Inhibitors of Recombinant Selenoprotein Glutathione Peroxidase 1 (GPX1) (AID 1845191). For activity, negative = inhibition: % is set by controls: 0 for no effect and ±100 for the full control effect. Note: nearly all actives have a fitted effect of over 65% in size. A digest of the protocol:
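NADPH consumption tracked by fluorescence at 340/450 nm between t=0 and t=15 min, room temperature. Final mix: 10 nM GPX1, 100 nM glutathione reductase, 1 mM GSH, 0.5 mM NADPH, 0.5 mM cumene hydroperoxide, 0.01% BSA; 30 min compound–enzyme preincubation.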

Assay [3] deals with Phospholipid hydroperoxide glutathione peroxidase GPX4 (Homo sapiens) (UniProt P36969). The assay can be described thus: Primary qHTS Assay for Inhibitors of Recombinant Selenoprotein Glutathione Peroxidase 4 (GPX4) (AID 1845192). Note: nearly all actives have a fitted effect of over 65% in size. The following applies: outcome: dose series up to 50 µM unless noted. The essentials:
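NADPH consumption followed by fluorescence at 340/450 nm, t=0 and after 15 min at room temperature. Reaction started with cumene hydroperoxide (0.5 mM final) after 30 min compound–GPX4 preincubation; final 200 nM GPX4, 100 nM GR, 1 mM GSH, 0.5 mM NADPH.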

A short description of assay [4]: qHTS profiling for inhibitors of Plasmodium falciparum proliferation (AID 504749).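 For activity, negative = inhibition: 0% = DMSO vehicle and full inhibition = artemisinin control.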 Note: nearly all actives have a fitted effect of over 60% in size. Note: potency is the fitted concentration of half-maximal effect. The note with it: P. falciparum in erythrocytes, SYBR Green DNA, 72 h. A digest of the protocol:
(§1)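 SYBR Green fluorescence of parasite DNA, read after lysis and overnight dark incubation, measured growth over 72 h in erythrocyte culture at 0.3% parasitemia and 2.5% hematocrit. Data normalised to DMSO and 0.29 uM artemisinin, with plate-drift correction.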

In assay [5] the test system is 3D7. The description is as above. The note with it: P. falciparum in erythrocytes, SYBR Green DNA, 72 h; series mostly up to 28.7 µM. A digest of the protocol:
as §1

In assay [6] the test system is AA1029. Described as above. The following applies: P. falciparum in erythrocytes, SYBR Green DNA, 72 h; series mostly up to 28.7 µM. A digest of the protocol:
as §1

Assay [7] relates to AS120. The assay is described as above. The note with it: P. falciparum in erythrocytes, SYBR Green DNA, 72 h; series mostly up to 28.7 µM. The essentials: as §1
The test system of assay [8] is ATS189. The description is as above. The following applies: P. falciparum in erythrocytes, SYBR Green DNA, 72 h; series mostly up to 28.7 µM. The essentials: as §1
Assay [9] has as its system ATS95. Described as above. The note with it: P. falciparum in erythrocytes, SYBR Green DNA, 72 h; series mostly up to 28.7 µM. The essentials: as §1
Assay [10] has as its system C2A. The assay is described as above. The note with it: P. falciparum in erythrocytes, SYBR Green DNA, 72 h; series mostly up to 28.7 µM. A digest of the protocol:
as §1

The subject of assay [11] is CP185. The assay is described as above. The note with it: P. falciparum in erythrocytes, SYBR Green DNA, 72 h; series mostly up to 28.7 µM. The essentials:
as §1

Assay [12] concerns CP191. Described as above. The following applies: P. falciparum in erythrocytes, SYBR Green DNA, 72 h; series mostly up to 28.7 µM. A digest of the protocol:
as §1

In assay [13] the test system is CP192. The assay is described as above. The note with it: P. falciparum in erythrocytes, SYBR Green DNA, 72 h; series mostly up to 28.7 µM. A digest of the protocol:
as §1

Assay [14] relates to CP194. The assay is described as above. The note with it: P. falciparum in erythrocytes, SYBR Green DNA, 72 h; series mostly up to 28.7 µM. A digest of the protocol: as §1
For assay [15], the system named is 7G8. The assay is described as above. The following applies: P. falciparum in erythrocytes, SYBR Green DNA, 72 h; series mostly up to 28.7 µM. A digest of the protocol:
as §1

Where [16] appears, read: at 28.7 µM (top of the series), parasite line A.
Setting [17] is: at 28.7 µM (top of the series), parasite line B.
Where [18] appears, read: at 12.8 µM (top of the series), parasite line A.
Where [19] appears, read: at 12.8 µM (top of the series), parasite line B.

Inconclusive results are not listed. A number with no mark means an inactive call. Active and inactive are the calls of the source. Calls come from the whole dose curve; as a rule, active = well fitted curve in the direction sought with a large enough effect; inconclusive = small, poorly fitted or top-dose-only effect, or another doubt; inactive = no such curve, though single readings can be large; an effect the other way counts as inactive or inconclusive.

Chain of Phospholipid hydroperoxide glutathione peroxidase GPX4 (Homo sapiens) (P36969 whole entry, looked up): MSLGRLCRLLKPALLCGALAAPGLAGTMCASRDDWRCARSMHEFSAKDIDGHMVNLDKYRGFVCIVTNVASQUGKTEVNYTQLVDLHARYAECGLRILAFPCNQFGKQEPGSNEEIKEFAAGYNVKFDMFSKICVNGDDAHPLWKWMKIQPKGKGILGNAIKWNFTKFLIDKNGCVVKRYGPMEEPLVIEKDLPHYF
Chain of Glutathione peroxidase 1 (Homo sapiens) (P07203 whole entry, looked up): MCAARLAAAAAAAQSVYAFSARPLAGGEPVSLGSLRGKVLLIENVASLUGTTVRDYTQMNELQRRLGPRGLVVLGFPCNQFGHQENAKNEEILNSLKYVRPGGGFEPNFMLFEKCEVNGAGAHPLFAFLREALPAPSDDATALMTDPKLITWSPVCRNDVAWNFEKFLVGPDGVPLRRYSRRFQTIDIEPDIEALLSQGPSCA
Chain of Metallo-beta-lactamase type 2 (Klebsiella pneumoniae) (C7C422 whole entry, looked up): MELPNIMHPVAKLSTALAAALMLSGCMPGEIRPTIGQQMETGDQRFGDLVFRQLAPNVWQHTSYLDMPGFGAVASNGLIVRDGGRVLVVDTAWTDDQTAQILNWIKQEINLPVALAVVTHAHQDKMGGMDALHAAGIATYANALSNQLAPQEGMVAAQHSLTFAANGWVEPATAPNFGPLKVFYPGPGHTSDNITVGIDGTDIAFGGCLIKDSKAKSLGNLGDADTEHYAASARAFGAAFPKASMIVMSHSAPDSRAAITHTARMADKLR

Regarding `CCN(CC)CC(=O)Nc1c(C)cccc1C`, the Potency result in [1], in assay [2], in assay [5], in assay [6], in [7] and in [8] was “inactive” in each case. The Potency result in [9], in assay [10], in [11], in [12], in [13] and in assay [14] was “inactive” each time. Also, the outcome in [3] was inactive. In addition, the activity, negative = inhibition in assay [4] (setting [16]) is 7.16%; in [4] (setting [17]) it was 15.8%.

With `OC(CCN1CCCCC1)(c1ccccc1)C1CCCCC1` (configuration not stated), the Potency entry in assay [1], in assay [2], in assay [5], in assay [8], in [10] and in [11] was “inactive” each time. Also, the Potency result in [12] and in assay [13] was “inactive” throughout. Besides, the result in assay [3] was inactive. Also, the results for the activity, negative = inhibition in assay [4] (setting [16]) and in assay [4] (setting [17]) were -22% and -4.19%, respectively. For the same compound, in [15], the Potency was 8.91 µM (active).

On to `CC(C)(Oc1ccc(CCNC(=O)c2ccc(Cl)cc2)cc1)C(=O)O`, for which the Potency entry in assay [1], in assay [2], in assay [5], in [15], in assay [6] and in assay [7] was “inactive” throughout. Also, the Potency result in [8], in assay [9], in [10], in assay [11], in assay [12] and in [13] was “inactive” in each case. In addition, the Potency entry in assay [14] was “inactive”. Besides, in assay [3], the result was inactive. Moreover, the activity, negative = inhibition in assay [4] (setting [18]) was -1.93%; in assay [4] (setting [19]) it was -2.04%.

Turning to `CC(N=C(NC#N)Nc1ccncc1)C(C)(C)C` (configuration not stated), the Potency entry in [1], in assay [2], in assay [5], in [15], in [6] and in assay [7] was “inactive” in each case. Besides, the Potency entry in [8], in assay [9], in [10], in assay [11], in assay [12] and in assay [13] was “inactive” in each case. The Potency result in assay [14] was “inactive”. In addition, the result in assay [3] was inactive. The activity, negative = inhibition in [4] (setting [16]) was -3.66%; in [4] (setting [17]), -7.16%.

For `CCCCCN(CCCCC)C(=O)C(CCC(=O)O)NC(=O)c1ccc(Cl)c(Cl)c1` (configuration not stated), the Potency entry in assay [1], in assay [2], in assay [5], in [15], in assay [6] and in [7] was “inactive” in each case. Also, the Potency entry in assay [8], in [9], in assay [10], in assay [11], in assay [12] and in [13] was “inactive” throughout. Also, in assay [14], the Potency result is “inactive”. Moreover, the outcome in assay [3] was inactive. Also, the activity, negative = inhibition was 16.8% in [4] (setting [16]) and 7.13% in [4] (setting [17]).

With `CCC(=O)c1ccc2c(c1)N(CCCN(C)C)c1ccccc1S2`, the Potency result in [1], in assay [2], in [5], in assay [11] and in assay [13] was “inactive” in each case. The result in [3] was inactive. For the same compound, the activity, negative = inhibition was -23.2% in [4] (setting [16]) and -3.51% in assay [4] (setting [17]).

In the case of `CN=C(NC#N)NCCSCc1nc[nH]c1C`, the Potency result in [1], in assay [2], in [5], in assay [15], in [6] and in [7] was “inactive” in each case. The Potency result in [8], in assay [9], in assay [10], in assay [11], in assay [12] and in [13] was “inactive” each time. Moreover, the Potency entry in assay [14] was “inactive”. In addition, the outcome in assay [3] was inactive. Also, the results for the activity, negative = inhibition in assay [4] (setting [16]) and in assay [4] (setting [17]) were -4.42% and -7.15%, respectively.

Regarding `Cc1scc2c1N(C(=O)CN1CCN(C)CC1)c1ccccc1NC2=O`, the Potency result in assay [1], in [2], in assay [5], in [15], in [6] and in assay [7] was “inactive” in each case. For the same compound, the Potency result in [8], in assay [9], in assay [10], in [11], in [13] and in assay [14] was “inactive” in each case. Besides, in assay [3], the result was inactive. For the same compound, the activity, negative = inhibition in [4] (setting [16]) is 0.0421%; in [4] (setting [17]), 4.05%.

As to `CCN1CCc2nc(N)oc2CC1`, the Potency result in assay [1], in assay [2], in assay [5], in assay [15], in assay [6] and in assay [7] was “inactive” each time. Besides, the Potency entry in assay [8], in [9], in [10], in [11], in assay [12] and in assay [13] was “inactive” throughout. In assay [14], the Potency entry was “inactive”. Further, the result in assay [3] was inactive. Besides, the results for the activity, negative = inhibition in assay [4] (setting [16]) and in [4] (setting [17]) were 1.51% and 1.64%, respectively.

Consider `CCO/C([O-])=N/c1c[n+](N2CCOCC2)no1`, for which the Potency entry in assay [1], in [2], in assay [5], in [15], in assay [6] and in [7] was “inactive” throughout. Moreover, the Potency entry in assay [8], in assay [9], in [10], in assay [11], in assay [12] and in assay [13] was “inactive” throughout. Besides, the Potency result in assay [14] was “inactive”. Moreover, in assay [3], the result was inactive. Further, the activity, negative = inhibition is 2.13% in [4] (setting [18]) and 0.211% in assay [4] (setting [19]).

In the case of `CN(C)C(=O)Oc1ccc[n+](C)c1`, the Potency result in assay [1], in [2], in [5], in [15], in assay [6] and in assay [7] was “inactive” each time. Moreover, the Potency result in [8], in assay [9], in [10], in [11], in assay [12] and in [13] was “inactive” in each case. In assay [14], the Potency result is “inactive”. Also, in [3], the result was inactive. Further, the activity, negative = inhibition in [4] (setting [16]) is 4.28%; in assay [4] (setting [17]), 5.75%.

`CC(=O)Nc1nnc(S(N)(=O)=O)s1`: the Potency result in assay [1], in [2], in assay [5], in [15], in [6] and in assay [7] was “inactive” throughout. The Potency result in assay [8], in [9], in [10], in [11], in assay [12] and in assay [13] was “inactive” each time. The Potency result in [14] is “inactive”. For the same compound, the outcome in [3] was inactive. Further, the activity, negative = inhibition was -9.91% in assay [4] (setting [16]) and 6.59% in assay [4] (setting [17]).

Consider `CN(C)CCOC(=O)COc1ccc(Cl)cc1`, for which the Potency result in assay [1], in assay [2], in assay [15], in [6], in assay [7] and in assay [8] was “inactive” throughout. The Potency result in assay [9], in assay [10], in assay [11], in assay [12] and in assay [13] was “inactive” throughout. In [3], the outcome was inactive. Further, the figures for the activity, negative = inhibition in assay [4] (setting [18]) and in assay [4] (setting [19]) were 18.7% and -4.94%, respectively.

Regarding `CN1CCN(C2=Nc3ccccc3Oc3ccc(Cl)cc32)CC1`, the Potency entry in assay [1], in assay [2], in assay [5], in [6], in [7] and in [8] was “inactive” each time. The Potency entry in assay [9], in assay [10], in assay [11], in assay [12], in assay [13] and in assay [14] was “inactive” each time. Also, the result in [3] was inactive. For the same compound, the results for the activity, negative = inhibition in [4] (setting [18]) and in assay [4] (setting [19]) were 4.87% and -8.95%, respectively.
